Experimental findings from PubChem BioAssay (NCI) are described below.

SMILES strings stand for the structures. Compounds without any hit were thinned out: in the full panel of roughly 83,000, 20% have a hit.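 In brief: 96-well plates, 48 h treatment, single concentration, percent growth endpoint.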 The source made the active and inactive calls. How the source made its calls: active means growth percent below 10; inactive means the rest.

The test system of the assay is UO-31 renal. Nature of the assay: NCI-60 one-dose screen, 48 h (100 = growth as untreated, 0 = no growth, -100 = all killed). To be noted: 10 µM unless noted.
With `CC(=O)OC[C@]12CC[C@@H]([C@@H](C)c3nnc(-c4ccncc4)o3)[C@@H]1[C@H]1CC[C@@H]3[C@@]4(C)CC[C@H](OC(C)=O)C(C)(C)[C@@H]4CC[C@@]3(C)[C@]1(C)CC2`, the growth is 69% (inactive).

Regarding `CCN(CC)c1ccc(/C=N/NC(=O)Cc2ccc(Nc3ccnc(C(F)(F)F)c3)cc2)c(O)c1`, the growth was 20.3% (inactive).

Regarding `Cc1cc2c(cc1C)N(C(=O)CCl)CC(=O)N2`, the growth is 78.3% (inactive).

`C#CC#CC#CC#CC#CC#CC#CC#CC[C@@H]1OC[C@@H](COC(=O)O[C@@H](C(=O)O[C@H]2C[C@@]3(O)[C@@H](OC(=O)c4ccccc4)[C@@H]4[C@]5(OC(C)=O)CO[C@@H]5C[C@H](O)[C@@]4(C)C(=O)[C@H](OC(C)=O)C(=C2C)C3(C)C)[C@@H](NC(=O)c2ccccc2)c2ccccc2)O1`: the growth was 35.2% (inactive).

Take `CCN1C(=O)N(CC)C2C1NN=c1s/c(=C\c3cnc(C)n3C)c(=O)n12` (stereo not given): the growth is 40.9% (inactive).

For the compound `C/C=C(\C)C(=O)N[C@H]1C(O)C[C@]2(C)C3CC[C@@]4(C)C(CC[C@@H]4C(C)N(C)C)C3CCC2C1O` (stereo not given in full), the growth is -0.798% (active).

For the compound `C#Cc1cccc(Nc2nc(C)nc3cc(NC(=O)CCl)ccc23)c1`, the growth was -91.8% (active).

As to `CSc1nn2c(-c3ccc4ccccc4c3)ccnc2c1C#N`, the growth was 16.7% (inactive).

For the compound `CCN(CC)CCCOc1ccc2ncnc(Nc3ccc(Oc4cccc(C(F)(F)F)c4)c(Cl)c3)c2c1`, the growth is 0.274% (active).

As to `O=C1/C(=C\c2ccccn2)c2ccccc2N1c1c(Cl)cccc1Cl`, the growth is 16.8% (inactive).

Regarding `CCOC(=O)c1c(C)c2c(n1Cc1ccccc1)CSCC2=O`, the growth is 24.6% [100 µM] (inactive).

On to `O=C(CN1CCN(c2cc3c(cc2F)c(=O)c(C(=O)O)cn3C2CC2)CC1)N/N=C/c1ccco1`, for which the growth is 88.3% (inactive).

Regarding `Clc1ccc(-c2cc(-c3ccccc3)nc(NCCNc3ccnc4cc(Cl)ccc34)n2)cc1`, the growth is 36.4% (inactive).

As to `N#C/C(=C\C=C\c1ccc(-c2cc(Cl)ccc2Cl)o1)c1nc2ccccc2s1`, the growth is 68.2% (inactive).

In the case of `COc1cc(OC)c(C(=O)C(CN(C)C)CN(C)C)cc1OC`, the growth was 10.4% (inactive).

Regarding `CCn1cc(CNc2ccc(C(=O)Nc3cc4cc(OC)c(OC)cc4c(C)n3)cc2)cn1`, the growth was 19.8% (inactive).

As to `N#Cc1c(-c2ccccc2)nc(SCc2nnc(-c3ccc(Cl)cc3)o2)[nH]c1=O`, the growth is 74.6% (inactive).

On to `O=P(O)(O)OCC1OC(n2cnc3c(NCc4ccco4)ncnc32)C(O)C1O` (stereo not given), for which the growth was -6.51% (active).

On to `CCN(CC)CCCN1C(=O)c2c(c(C)c3c(oc4ccc(O)cc43)c2C)C1=O`, for which the growth is 63.7% (inactive).

In the case of `O=[N+]([O-])c1ccc(-c2cn3nc(-c4c[nH]c5ccccc45)sc3n2)cc1`, the growth was 72.8% (inactive).

For `Cc1nc2ccccc2c(/C=C/c2ccccc2)c1C(=O)/C=C/c1ccccc1`, the growth is 35.8% (inactive).

As for `O=C1Nc2c(C(=O)O)cccc2/C1=N/c1n[nH]c(=S)s1`, the growth was 69.9% (inactive).

As for `CC(=O)Oc1ccc(OC(C)=O)c2ccccc12`, the growth is 23.7% (inactive).

Regarding `COC(=O)/C=C1/SC(=Nc2ccc([N+](=O)[O-])cc2)N(CCc2c[nH]c3ccc(O)cc23)C1=O`, the growth is 53.5% (inactive).

For the compound `[2H]C([2H])([2H])Oc1ccc(F)cc1/C=C/C(=O)/C=C(/C=C/c1cc(F)ccc1OC([2H])([2H])[2H])OB(F)F`, the growth is 53.9% (inactive).

For the compound `Nc1c(C(=O)Nc2cccc(Cl)c2)sc2nc3c(cc12)CCCC3`, the growth is 90.3% (inactive).

Regarding `NS(=O)(=O)c1ccc(C(=O)NN2C(=O)c3c(Br)c(Br)c(Br)c(Br)c3C2=O)cc1`, the growth is 81.7% (inactive).

On to `Cc1c(Cl)cccc1C(=O)Nc1nc2c(s1)CN(C(=O)c1ccc(C(F)(F)F)cc1)CC2`, for which the growth is 44.4% (inactive).

Take `CCCCCN(CCCCC)CC(O)c1cc(C)c2ccc3cc(C(C)C)ccc3c2c1` (stereo not given): the growth is 51.8% (inactive).

As for `CCC1S/C(=N\N=C(\C)c2cc3cc(Cl)ccc3o2)N(c2ccccc2)C1=O` (stereo not given), the growth is 145% (inactive).

`CN1C(=O)/C(=C/c2ccc(C(=O)Nc3ncc(Cc4cccc(Cl)c4)s3)cc2)SC1=S`: the growth was 55.6% (inactive).

Turning to `O=C(NCc1cccc(CNC(=O)Nc2nc3ccccc3[nH]2)c1)Nc1nc2ccccc2[nH]1`, the growth is 62.6% (inactive).

For the compound `COc1ccc(Cn2cc3c(c2-c2ccccc2)CCc2cnoc2-3)cc1`, the growth is 36.5% (inactive).

In the case of `Cc1ccc(CNc2c3ccccc3nc3ccccc23)cc1`, the growth is 12% (inactive).

`FC(F)(F)c1ccc(Cn2cc(CSc3nc4ccccc4s3)nn2)cc1`: the growth was 78.7% (inactive).

As for `COc1cc(OC)c2sc(-c3ccc(-n4cncc4-c4cc(OC)c(OC)c(OC)c4)cc3)nc2c1`, the growth was 41% (inactive).

For the compound `C#CCn1cnc2cnc(Nc3cccc(NC(=O)C=C)c3)nc21`, the growth was 37.5% [6.25 µM] (inactive).

As to `CC(=O)/C(=C/c1ccc([N+](=O)[O-])cc1)C(=O)c1ccccc1`, the growth was 69.1% (inactive).

Take `CCOC(=O)/C=C1\S/C(=N\Nc2cc(=O)[nH]c3ccccc23)N(c2ccccc2)C1=O`: the growth is 77.6% (inactive).

Turning to `Cc1ccc(/C=C/C(=O)c2ccc(-n3cc(CN4CCN(c5cc6c(cc5F)c(=O)c(C(=O)O)cn6C5CC5)CC4)nn3)cc2)cc1`, the growth was 61.8% (inactive).
